# Reference: the supplement of paper PMC11732987, “Enantioselective OTUD7B fragment discovery through chemoproteomics screening and high-throughput optimisation” (Communications Chemistry, 2025)
# Unmarked numbers belong to inactive results.
# Tests used:
# Assay in all cases: log2 ratio of Biotin-Ahx-Ub-VS probe labelling (fragment/DMSO); higher = less target engagement (more negative = stronger competition), active = hit call of the paper (q ≤ 0.05, log2 ratio ≤ -1)
# Details in all cases: compound concentration: 200 uM; treatment time: 3 h
# [1] = target: T1, OTUD6B (UniProt Q8N6M0)
# T1 sequence (whole entry): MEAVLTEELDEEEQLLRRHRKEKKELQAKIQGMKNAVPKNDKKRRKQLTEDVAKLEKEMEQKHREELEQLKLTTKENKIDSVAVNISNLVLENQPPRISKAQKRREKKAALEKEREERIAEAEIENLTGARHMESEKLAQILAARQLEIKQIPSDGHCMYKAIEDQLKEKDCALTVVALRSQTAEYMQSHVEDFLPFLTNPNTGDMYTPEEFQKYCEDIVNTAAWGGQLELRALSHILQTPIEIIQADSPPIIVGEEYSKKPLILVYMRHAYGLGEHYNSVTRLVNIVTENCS
# Method in brief: (§1)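 The table lists average log2 ratios of fragment over vehicle, from an unpaired t-test on global-median-normalised Spectronaut label-free quantities. Proteins with ≥2 unique peptides were used. Samples were HEK293T lysate (495 µg) treated in triplicate with fragment at 200 µM or vehicle for 3 h, then with Biotin-Ahx-Ub-VS (0.5 µM final) for 1 h, with labelled DUBs NeutrAvidin-enriched and run by diaPASEF LC-MS/MS.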
# [2] = target: T2, OTUD7B (UniProt Q6GQQ9)
# T2 sequence (whole entry): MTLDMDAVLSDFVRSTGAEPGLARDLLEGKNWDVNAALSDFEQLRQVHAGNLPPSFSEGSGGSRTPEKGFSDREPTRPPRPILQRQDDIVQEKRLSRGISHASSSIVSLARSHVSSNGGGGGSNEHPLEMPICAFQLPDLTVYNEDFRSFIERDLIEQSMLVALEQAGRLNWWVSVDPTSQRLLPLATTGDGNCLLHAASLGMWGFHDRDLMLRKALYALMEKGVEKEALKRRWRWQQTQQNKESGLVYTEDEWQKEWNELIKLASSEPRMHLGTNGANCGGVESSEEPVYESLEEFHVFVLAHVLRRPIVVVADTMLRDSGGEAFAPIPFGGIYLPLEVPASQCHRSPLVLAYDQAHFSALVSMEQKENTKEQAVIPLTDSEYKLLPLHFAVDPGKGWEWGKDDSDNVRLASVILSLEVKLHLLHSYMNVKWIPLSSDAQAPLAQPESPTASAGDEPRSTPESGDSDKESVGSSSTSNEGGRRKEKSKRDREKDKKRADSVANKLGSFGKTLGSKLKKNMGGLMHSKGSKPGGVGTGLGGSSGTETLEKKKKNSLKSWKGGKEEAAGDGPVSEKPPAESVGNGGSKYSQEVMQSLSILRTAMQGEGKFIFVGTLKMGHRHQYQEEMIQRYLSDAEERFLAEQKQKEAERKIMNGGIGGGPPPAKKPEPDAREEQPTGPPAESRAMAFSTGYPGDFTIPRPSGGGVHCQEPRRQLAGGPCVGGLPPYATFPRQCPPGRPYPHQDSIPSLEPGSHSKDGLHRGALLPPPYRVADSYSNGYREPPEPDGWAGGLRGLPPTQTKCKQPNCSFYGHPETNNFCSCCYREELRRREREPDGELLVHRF
# Method in brief: as §1
# [3] = target: PRPF8 (UniProt Q6P2Q9)
# Method in brief: as §1
# [4] = target: T3, PSMD7 (UniProt P51665)
# T3 sequence (whole entry): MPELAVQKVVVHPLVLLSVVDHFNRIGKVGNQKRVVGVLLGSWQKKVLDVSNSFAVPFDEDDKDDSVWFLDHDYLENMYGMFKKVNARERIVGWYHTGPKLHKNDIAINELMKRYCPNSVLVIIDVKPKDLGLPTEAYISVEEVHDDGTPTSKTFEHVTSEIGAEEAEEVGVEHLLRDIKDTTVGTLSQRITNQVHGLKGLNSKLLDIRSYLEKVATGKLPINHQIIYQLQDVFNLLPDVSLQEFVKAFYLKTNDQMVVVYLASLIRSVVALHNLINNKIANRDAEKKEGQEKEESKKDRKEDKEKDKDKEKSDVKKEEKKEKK
# Method in brief: as §1
# [5] = target: UCHL1 (UniProt P09936)
# Method in brief: as §1
# [6] = target: T4, UCHL3 (UniProt P15374)
# T4 sequence (whole entry): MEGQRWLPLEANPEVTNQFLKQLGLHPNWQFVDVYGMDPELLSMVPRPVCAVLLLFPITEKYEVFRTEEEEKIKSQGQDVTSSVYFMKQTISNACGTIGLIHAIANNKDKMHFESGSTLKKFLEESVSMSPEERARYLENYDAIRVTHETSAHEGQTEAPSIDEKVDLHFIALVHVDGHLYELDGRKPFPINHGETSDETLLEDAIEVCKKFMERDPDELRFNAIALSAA
# Method in brief: as §1
# [7] = target: T5, UCHL5 (UniProt Q9Y5K5)
# T5 sequence (whole entry): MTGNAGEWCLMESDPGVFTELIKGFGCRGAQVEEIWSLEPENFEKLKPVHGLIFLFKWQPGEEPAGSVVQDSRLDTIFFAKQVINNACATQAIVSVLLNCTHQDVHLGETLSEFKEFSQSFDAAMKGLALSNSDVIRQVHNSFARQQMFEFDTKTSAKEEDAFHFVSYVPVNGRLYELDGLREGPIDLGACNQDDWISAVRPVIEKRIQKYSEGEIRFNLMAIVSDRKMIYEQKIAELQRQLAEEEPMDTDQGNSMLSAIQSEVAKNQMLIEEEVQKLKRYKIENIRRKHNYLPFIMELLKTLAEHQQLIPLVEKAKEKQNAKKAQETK
# Method in brief: as §1
# [8] = target: USP10 (UniProt Q14694)
# Method in brief: as §1
# [9] = target: T6, USP15 (UniProt Q9Y4E8)
# T6 sequence (whole entry): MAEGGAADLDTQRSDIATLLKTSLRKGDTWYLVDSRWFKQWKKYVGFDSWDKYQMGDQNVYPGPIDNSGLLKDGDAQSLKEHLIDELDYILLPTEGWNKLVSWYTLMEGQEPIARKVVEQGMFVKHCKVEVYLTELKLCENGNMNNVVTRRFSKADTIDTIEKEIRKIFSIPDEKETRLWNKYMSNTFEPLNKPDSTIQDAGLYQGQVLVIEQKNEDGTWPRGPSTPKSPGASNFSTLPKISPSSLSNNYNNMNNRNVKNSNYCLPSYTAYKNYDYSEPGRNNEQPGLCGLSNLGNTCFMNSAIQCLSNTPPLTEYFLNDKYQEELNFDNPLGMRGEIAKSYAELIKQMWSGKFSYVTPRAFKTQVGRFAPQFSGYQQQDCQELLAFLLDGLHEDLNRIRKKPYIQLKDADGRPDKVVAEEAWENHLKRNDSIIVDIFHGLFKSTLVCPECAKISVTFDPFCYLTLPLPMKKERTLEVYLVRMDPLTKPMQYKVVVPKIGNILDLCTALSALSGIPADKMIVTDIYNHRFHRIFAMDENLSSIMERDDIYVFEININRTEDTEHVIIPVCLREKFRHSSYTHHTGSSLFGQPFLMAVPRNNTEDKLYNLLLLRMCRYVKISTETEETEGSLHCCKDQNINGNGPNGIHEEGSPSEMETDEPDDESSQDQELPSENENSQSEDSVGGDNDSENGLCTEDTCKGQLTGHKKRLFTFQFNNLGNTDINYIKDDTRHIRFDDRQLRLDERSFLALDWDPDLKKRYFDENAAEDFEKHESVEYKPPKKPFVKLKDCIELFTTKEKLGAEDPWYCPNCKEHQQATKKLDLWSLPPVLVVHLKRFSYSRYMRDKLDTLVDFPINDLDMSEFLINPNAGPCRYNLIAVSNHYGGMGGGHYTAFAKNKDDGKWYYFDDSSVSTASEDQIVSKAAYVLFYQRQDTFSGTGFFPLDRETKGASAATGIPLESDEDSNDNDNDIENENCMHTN
# Method in brief: as §1
# [10] = target: USP16 (UniProt Q9Y5T5)
# Method in brief: as §1
# USP16, sequence (Q9Y5T5 whole entry, looked up): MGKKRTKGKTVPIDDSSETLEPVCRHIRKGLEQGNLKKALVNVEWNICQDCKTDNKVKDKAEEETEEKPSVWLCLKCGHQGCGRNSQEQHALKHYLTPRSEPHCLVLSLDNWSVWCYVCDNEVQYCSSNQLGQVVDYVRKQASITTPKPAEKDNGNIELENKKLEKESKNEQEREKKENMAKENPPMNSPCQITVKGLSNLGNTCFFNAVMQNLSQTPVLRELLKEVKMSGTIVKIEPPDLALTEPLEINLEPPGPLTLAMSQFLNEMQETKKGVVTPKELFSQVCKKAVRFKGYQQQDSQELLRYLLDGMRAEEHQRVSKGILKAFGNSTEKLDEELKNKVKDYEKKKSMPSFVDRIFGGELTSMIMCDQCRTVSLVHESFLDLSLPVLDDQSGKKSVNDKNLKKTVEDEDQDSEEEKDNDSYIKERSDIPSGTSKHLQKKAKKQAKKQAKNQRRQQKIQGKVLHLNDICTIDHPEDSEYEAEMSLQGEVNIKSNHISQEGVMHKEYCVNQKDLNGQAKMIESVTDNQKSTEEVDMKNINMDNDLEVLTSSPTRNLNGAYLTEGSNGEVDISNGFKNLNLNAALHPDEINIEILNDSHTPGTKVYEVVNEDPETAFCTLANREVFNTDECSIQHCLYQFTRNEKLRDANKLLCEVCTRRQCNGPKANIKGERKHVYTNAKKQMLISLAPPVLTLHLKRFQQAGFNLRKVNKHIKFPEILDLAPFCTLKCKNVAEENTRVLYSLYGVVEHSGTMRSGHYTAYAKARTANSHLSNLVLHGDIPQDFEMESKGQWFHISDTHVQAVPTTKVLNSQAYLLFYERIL
# USP10, sequence (Q14694 whole entry): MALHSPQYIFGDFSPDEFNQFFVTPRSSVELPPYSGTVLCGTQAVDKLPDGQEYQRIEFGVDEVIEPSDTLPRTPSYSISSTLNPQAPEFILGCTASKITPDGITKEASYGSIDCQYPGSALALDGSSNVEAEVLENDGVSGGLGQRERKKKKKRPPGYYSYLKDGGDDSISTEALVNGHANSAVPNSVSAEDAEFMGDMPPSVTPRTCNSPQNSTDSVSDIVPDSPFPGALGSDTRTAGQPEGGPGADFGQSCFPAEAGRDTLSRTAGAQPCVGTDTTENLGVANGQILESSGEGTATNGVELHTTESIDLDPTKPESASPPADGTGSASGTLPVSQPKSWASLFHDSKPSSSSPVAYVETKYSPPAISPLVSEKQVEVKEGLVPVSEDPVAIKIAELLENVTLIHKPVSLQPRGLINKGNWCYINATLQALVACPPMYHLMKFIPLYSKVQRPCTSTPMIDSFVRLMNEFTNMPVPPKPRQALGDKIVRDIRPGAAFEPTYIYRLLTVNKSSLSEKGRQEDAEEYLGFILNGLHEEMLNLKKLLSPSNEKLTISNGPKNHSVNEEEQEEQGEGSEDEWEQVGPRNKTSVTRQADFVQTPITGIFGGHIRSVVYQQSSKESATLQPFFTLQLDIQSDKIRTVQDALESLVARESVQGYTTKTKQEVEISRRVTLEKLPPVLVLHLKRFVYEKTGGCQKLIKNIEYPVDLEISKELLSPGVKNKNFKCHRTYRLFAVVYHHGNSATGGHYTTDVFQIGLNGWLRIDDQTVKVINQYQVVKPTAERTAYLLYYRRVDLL
# UCHL1, sequence (P09936 whole entry, looked up): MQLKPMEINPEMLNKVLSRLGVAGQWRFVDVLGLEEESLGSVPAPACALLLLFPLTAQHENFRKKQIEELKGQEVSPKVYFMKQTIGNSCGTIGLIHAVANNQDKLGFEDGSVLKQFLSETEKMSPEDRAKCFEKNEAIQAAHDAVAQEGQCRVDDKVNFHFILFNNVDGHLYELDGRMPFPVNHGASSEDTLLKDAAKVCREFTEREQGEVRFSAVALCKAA
smiles,measurement,setting,value
O=C(CCl)N1CCOCCC1c1ccccc1 (stereo not given),log2 ratio of Biotin-Ahx-Ub-VS probe labelling,[1],-0.163
same,log2 ratio of Biotin-Ahx-Ub-VS probe labelling,[2],-0.354
same,log2 ratio of Biotin-Ahx-Ub-VS probe labelling,[3],-0.148
same,log2 ratio of Biotin-Ahx-Ub-VS probe labelling,[4],0.00247
same,log2 ratio of Biotin-Ahx-Ub-VS probe labelling,[5],-1.93 (active)
same,log2 ratio of Biotin-Ahx-Ub-VS probe labelling,[6],0.325
same,log2 ratio of Biotin-Ahx-Ub-VS probe labelling,[7],-0.0371
same,log2 ratio of Biotin-Ahx-Ub-VS probe labelling,[8],-0.182
same,log2 ratio of Biotin-Ahx-Ub-VS probe labelling,[9],0.0371
same,log2 ratio of Biotin-Ahx-Ub-VS probe labelling,[10],-0.424
